# Experimental data as given in paper PMC7862700, “An all-to-all approach to the identification of sequence-specific readers for epigenetic DNA modifications on cytosine”.
# Legend:
# Experiment in all cases: DAPPL (digital affinity profiling via proximity ligation, sequencing); 10 mM Tris-HCl pH 7.5, 50 mM NaCl, 1 mM DTT, 4% glycerol, room temperature, 30 min; GST-TFs on glutathione beads, 16-mer random dsDNA library, 0.1% formaldehyde crosslink after washing; high values mean tight binding
# Conditions in all cases: protein: recombinant; tags: N-terminal GST; dsDNA, one strand shown
# FLI1 = target: T1, FLI1 (Homo sapiens, UniProt Q01543 1-452)
# T1 sequence: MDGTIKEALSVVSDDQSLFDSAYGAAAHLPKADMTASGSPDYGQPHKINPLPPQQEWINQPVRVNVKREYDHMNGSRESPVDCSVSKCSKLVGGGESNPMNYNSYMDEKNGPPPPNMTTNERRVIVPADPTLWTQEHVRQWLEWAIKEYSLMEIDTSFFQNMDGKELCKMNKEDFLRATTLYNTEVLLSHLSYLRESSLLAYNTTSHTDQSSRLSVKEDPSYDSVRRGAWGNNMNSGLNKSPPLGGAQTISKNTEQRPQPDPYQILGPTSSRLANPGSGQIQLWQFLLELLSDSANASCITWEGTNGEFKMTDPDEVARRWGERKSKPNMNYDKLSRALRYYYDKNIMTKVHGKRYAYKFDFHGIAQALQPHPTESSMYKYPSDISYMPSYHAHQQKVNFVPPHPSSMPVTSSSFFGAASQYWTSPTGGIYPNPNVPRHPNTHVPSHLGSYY
# Outline: (§1)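 Binding signal is given per hexamer as its read frequency for a factor divided by its frequency in the tag-only sample. GST-fused human transcription factors were expressed in yeast, captured on glutathione beads, barcoded with DNA and pooled with that sample, then incubated with 200 nmole of a 16-mer random double-stranded DNA library in Tris/NaCl/DTT/glycerol buffer for 30 min at room temperature. The pools were then washed, crosslinked, proximity-ligated, amplified by PCR and sequenced on an Illumina NextSeq500.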
# ELK1 = target: T2, ELK1 (Homo sapiens, UniProt P19419 1-428)
# T2 sequence: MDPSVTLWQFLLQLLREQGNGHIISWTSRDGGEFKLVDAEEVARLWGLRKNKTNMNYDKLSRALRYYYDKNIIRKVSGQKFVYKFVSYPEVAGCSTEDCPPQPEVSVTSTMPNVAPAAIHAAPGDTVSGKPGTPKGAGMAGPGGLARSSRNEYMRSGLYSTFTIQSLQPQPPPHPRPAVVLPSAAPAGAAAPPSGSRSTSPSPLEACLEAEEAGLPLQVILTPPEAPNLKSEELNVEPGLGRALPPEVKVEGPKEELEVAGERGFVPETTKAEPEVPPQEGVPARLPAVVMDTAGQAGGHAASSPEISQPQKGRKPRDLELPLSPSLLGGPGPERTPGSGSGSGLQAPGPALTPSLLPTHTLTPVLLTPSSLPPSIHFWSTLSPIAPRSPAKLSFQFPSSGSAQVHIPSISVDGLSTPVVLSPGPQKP
# Outline: as §1
# GABPA = target: T3, GABPA (Homo sapiens, UniProt Q06546 1-454)
# T3 sequence: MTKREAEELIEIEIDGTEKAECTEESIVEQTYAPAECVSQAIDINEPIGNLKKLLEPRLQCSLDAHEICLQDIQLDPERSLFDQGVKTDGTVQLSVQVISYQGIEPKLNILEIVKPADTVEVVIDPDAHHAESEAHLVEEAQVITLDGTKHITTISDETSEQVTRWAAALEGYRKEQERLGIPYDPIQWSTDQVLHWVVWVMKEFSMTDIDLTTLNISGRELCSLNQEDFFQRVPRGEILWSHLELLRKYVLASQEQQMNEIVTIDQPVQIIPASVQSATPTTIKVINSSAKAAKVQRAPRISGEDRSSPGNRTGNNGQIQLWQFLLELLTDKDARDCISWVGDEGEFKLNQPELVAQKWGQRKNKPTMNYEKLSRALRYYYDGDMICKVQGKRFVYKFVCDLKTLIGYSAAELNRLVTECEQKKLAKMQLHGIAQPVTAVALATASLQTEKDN
# Outline: as §1
# ERG = target: T4, ERG (Homo sapiens, UniProt P11308 1-479)
# T4 sequence: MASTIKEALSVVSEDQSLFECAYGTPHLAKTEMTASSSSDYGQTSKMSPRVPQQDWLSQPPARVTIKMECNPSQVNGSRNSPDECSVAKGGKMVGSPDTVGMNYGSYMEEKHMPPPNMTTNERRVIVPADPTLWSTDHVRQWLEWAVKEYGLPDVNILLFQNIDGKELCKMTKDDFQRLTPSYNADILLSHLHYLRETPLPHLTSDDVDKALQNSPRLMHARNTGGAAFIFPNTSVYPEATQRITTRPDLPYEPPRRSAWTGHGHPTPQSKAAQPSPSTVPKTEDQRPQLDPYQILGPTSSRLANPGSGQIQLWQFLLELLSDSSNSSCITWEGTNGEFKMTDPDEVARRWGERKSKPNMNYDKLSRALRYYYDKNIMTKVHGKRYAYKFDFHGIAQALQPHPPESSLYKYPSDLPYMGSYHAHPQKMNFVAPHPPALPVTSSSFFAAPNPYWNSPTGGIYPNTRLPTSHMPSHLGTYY
# Outline: as §1
# ELF1 = ELF1 (Homo sapiens, UniProt P32519 1-619)
# Outline: as §1
# EHF = target: T5, EHF (Homo sapiens, UniProt Q9NZC4 1-300)
# T5 sequence: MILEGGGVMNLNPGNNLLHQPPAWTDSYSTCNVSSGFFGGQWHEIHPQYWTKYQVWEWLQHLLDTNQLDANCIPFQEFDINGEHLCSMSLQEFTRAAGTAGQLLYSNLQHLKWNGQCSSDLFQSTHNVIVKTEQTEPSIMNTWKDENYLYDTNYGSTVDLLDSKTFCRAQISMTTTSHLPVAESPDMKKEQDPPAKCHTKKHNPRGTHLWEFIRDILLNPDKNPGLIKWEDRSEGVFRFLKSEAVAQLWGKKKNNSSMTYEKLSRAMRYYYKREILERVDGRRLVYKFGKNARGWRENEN
# Outline: as §1
# SPI1 = SPI1 (Homo sapiens, UniProt P17947 1-270)
# Outline: as §1
# SPIB = SPIB (Homo sapiens, UniProt Q01892 1-262)
# Outline: as §1
# ELK3 = target: T6, ELK3 (Homo sapiens, UniProt P41970 1-407)
# T6 sequence: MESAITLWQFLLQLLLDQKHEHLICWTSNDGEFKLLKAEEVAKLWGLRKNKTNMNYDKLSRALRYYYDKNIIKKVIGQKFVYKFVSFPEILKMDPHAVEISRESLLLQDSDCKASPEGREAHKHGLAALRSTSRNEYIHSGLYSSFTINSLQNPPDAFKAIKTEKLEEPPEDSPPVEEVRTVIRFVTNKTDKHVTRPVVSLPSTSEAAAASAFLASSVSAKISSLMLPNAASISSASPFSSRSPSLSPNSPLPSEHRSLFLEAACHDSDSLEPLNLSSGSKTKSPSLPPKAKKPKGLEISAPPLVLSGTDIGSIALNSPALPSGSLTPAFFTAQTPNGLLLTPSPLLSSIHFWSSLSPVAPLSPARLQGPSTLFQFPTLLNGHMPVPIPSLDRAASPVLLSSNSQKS
# Outline: as §1
# FEV = target: T7, FEV (Homo sapiens, UniProt Q99581 1-238)
# T7 sequence: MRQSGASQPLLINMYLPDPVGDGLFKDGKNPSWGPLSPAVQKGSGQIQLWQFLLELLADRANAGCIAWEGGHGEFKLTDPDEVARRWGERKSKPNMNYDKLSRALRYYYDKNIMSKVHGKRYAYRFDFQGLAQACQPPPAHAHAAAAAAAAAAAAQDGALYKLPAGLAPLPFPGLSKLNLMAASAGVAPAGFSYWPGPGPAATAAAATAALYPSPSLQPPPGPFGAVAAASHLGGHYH
# Outline: as §1
# ETV5 = ETV5 (Homo sapiens, UniProt P41161 1-510)
# Outline: as §1
# SPIC = target: T8, SPIC (Homo sapiens, UniProt Q8N5J4 1-248)
# T8 sequence: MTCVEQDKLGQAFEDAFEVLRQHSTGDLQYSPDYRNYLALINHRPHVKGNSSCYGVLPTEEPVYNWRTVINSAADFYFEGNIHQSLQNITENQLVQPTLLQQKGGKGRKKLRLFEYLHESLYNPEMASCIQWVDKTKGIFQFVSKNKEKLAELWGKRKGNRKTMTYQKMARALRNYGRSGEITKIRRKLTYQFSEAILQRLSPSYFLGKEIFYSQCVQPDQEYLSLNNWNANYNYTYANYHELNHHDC
# Outline: as §1
# ELF4 = ELF4 (Homo sapiens, UniProt Q99607 1-663)
# Outline: as §1
# ETV1 = ETV1 (Homo sapiens, UniProt P50549 1-477)
# Outline: as §1
# ERF = target: T9, ERF (Homo sapiens, UniProt P50548 1-548)
# T9 sequence: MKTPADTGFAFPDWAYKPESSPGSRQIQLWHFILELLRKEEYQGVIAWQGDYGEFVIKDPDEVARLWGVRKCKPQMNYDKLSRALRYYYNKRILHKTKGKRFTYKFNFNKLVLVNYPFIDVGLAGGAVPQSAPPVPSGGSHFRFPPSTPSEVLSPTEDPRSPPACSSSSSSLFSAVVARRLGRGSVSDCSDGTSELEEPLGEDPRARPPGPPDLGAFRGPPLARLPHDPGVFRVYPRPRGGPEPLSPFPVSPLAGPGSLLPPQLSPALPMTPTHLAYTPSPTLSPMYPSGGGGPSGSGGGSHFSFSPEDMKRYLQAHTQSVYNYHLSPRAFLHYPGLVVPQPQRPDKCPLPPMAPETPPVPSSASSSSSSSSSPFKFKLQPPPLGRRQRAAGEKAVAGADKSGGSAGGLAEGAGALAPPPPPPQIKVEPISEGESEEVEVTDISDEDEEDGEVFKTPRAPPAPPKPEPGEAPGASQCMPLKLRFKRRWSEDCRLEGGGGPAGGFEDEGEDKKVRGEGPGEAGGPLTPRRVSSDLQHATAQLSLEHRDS
# Outline: as §1
# ETV3L = target: T10, ETV3L (Homo sapiens, UniProt Q6ZN32 1-361)
# T10 sequence: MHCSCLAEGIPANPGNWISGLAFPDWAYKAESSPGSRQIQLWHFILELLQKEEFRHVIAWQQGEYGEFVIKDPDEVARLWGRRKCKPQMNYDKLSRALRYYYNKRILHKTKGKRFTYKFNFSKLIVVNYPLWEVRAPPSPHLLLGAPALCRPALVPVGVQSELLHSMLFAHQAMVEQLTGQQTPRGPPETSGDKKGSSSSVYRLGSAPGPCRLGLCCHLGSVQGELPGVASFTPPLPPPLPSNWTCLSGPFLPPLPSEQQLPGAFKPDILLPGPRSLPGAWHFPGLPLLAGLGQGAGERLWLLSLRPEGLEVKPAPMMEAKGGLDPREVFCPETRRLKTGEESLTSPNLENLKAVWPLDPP
# Outline: as §1
# ETS2 = target: T11, ETS2 (Homo sapiens, UniProt P15036 1-469)
# T11 sequence: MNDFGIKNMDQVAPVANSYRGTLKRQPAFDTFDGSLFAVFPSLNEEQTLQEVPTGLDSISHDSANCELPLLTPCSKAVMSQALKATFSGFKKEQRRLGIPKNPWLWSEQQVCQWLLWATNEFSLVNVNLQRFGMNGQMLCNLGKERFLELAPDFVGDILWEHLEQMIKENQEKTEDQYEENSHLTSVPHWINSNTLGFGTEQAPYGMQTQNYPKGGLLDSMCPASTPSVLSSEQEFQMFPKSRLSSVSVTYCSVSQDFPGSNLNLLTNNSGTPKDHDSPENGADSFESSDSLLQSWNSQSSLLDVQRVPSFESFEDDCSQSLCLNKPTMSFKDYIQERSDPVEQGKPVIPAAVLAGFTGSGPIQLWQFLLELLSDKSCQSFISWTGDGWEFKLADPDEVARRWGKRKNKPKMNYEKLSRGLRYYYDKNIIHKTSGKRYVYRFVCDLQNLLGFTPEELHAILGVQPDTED
# Outline: as §1
# ELF5 = target: T12, ELF5 (Homo sapiens, UniProt Q9UKW6-2 1-255)
# T12 sequence: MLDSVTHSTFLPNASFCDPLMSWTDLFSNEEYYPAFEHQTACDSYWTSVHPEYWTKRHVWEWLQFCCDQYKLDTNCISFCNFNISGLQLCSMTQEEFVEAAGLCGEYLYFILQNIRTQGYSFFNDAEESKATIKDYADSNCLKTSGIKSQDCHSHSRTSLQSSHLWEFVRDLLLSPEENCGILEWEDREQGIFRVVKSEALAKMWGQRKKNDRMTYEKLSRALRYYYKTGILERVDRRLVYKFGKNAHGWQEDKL
# Outline: as §1
# ETV3 = target: T13, ETV3 (Homo sapiens, UniProt P41162-2 1-143)
# T13 sequence: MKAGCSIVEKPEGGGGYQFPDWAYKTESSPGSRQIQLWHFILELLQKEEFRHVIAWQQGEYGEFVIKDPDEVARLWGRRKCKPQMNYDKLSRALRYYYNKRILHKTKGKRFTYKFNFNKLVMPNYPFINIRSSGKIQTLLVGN
# Outline: as §1
# Sequence of ELF1 (P32519 whole entry): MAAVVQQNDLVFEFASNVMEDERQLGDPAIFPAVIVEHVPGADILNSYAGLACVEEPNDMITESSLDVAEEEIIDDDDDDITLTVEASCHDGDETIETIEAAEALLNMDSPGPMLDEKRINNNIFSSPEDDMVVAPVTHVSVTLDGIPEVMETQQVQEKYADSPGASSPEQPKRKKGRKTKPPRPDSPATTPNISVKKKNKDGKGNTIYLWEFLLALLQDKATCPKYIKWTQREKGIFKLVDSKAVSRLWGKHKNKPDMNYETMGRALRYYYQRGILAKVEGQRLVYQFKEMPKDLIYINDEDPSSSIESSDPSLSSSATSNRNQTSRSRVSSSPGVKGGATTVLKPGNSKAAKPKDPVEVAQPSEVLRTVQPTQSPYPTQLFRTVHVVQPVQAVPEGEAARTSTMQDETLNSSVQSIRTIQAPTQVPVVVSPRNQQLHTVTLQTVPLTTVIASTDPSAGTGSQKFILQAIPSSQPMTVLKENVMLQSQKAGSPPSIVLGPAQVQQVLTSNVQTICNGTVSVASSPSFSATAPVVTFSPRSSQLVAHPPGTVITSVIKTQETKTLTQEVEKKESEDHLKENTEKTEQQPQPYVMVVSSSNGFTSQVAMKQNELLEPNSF
# Sequence of SPIB (Q01892 whole entry): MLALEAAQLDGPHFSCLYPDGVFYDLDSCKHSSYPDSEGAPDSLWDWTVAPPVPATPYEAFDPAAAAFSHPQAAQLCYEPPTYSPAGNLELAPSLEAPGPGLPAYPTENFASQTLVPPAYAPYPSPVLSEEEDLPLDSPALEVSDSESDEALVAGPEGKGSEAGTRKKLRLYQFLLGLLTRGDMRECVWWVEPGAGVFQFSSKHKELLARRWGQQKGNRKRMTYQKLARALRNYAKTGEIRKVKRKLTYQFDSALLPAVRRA
# Sequence of ELF4 (Q99607 whole entry): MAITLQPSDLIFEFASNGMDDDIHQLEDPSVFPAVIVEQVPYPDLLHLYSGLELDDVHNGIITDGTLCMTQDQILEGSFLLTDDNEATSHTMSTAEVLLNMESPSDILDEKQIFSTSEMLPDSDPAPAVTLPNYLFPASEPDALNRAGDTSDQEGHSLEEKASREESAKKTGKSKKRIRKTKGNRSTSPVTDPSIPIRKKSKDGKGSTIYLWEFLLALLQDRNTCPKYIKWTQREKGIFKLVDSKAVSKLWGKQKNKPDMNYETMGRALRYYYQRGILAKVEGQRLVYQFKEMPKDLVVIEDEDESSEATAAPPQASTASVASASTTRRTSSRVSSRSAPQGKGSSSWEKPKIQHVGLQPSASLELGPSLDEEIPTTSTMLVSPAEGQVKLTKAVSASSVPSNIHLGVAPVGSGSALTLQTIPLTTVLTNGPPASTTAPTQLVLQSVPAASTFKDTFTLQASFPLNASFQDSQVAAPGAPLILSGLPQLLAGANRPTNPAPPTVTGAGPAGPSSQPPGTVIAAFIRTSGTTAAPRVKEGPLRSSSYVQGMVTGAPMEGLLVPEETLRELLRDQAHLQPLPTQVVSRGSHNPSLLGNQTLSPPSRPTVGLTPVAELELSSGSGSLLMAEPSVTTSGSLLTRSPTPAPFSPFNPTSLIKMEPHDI
# Sequence of ETV1 (P50549 whole entry): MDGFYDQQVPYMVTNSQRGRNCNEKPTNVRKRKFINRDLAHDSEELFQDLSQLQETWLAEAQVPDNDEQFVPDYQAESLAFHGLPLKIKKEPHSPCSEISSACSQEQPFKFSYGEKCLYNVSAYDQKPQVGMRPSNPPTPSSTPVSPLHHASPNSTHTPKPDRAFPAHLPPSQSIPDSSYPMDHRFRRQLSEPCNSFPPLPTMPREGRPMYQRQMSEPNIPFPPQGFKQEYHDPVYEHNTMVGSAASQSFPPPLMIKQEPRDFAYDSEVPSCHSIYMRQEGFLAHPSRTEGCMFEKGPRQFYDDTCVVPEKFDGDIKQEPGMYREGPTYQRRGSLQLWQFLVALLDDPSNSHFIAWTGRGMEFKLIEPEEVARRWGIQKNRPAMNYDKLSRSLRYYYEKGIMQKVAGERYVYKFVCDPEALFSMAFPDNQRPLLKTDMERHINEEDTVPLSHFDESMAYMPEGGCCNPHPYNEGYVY
# Sequence of ETV5 (P41161 whole entry): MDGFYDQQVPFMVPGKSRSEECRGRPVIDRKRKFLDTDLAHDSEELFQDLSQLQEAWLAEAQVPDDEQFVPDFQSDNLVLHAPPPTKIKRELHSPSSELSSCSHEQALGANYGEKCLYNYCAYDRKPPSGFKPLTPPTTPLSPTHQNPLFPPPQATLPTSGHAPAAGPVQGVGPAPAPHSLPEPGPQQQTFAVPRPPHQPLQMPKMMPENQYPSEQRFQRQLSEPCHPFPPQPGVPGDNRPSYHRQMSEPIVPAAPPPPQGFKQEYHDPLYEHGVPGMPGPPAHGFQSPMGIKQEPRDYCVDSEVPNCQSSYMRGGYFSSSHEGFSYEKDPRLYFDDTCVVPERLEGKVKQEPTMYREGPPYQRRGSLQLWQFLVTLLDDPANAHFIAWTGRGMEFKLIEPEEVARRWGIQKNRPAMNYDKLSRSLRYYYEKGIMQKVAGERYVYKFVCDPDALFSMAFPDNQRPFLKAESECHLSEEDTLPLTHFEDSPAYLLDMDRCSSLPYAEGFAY
sequence,measurement,setting,value
GCTGCG,binding signal,FLI1,"1.01 fold enrichment (6-mer frequency, TF over GST control)"
same,binding signal,ELK1,"1.12 fold enrichment (6-mer frequency, TF over GST control)"
same,binding signal,GABPA,"1.1 fold enrichment (6-mer frequency, TF over GST control)"
same,binding signal,ERG,"1.09 fold enrichment (6-mer frequency, TF over GST control)"
same,binding signal,ELF1,"1.13 fold enrichment (6-mer frequency, TF over GST control)"
same,binding signal,EHF,"1.21 fold enrichment (6-mer frequency, TF over GST control)"
same,binding signal,SPI1,"1.08 fold enrichment (6-mer frequency, TF over GST control)"
same,binding signal,SPIB,"1.08 fold enrichment (6-mer frequency, TF over GST control)"
same,binding signal,ELK3,"1.04 fold enrichment (6-mer frequency, TF over GST control)"
same,binding signal,FEV,"1.1 fold enrichment (6-mer frequency, TF over GST control)"
same,binding signal,ETV5,"1.12 fold enrichment (6-mer frequency, TF over GST control)"
same,binding signal,SPIC,"1.08 fold enrichment (6-mer frequency, TF over GST control)"
same,binding signal,ELF4,"1.1 fold enrichment (6-mer frequency, TF over GST control)"
same,binding signal,ETV1,"1.16 fold enrichment (6-mer frequency, TF over GST control)"
same,binding signal,ERF,"1.08 fold enrichment (6-mer frequency, TF over GST control)"
same,binding signal,ETV3L,"1.13 fold enrichment (6-mer frequency, TF over GST control)"
same,binding signal,ETS2,"1.14 fold enrichment (6-mer frequency, TF over GST control)"
same,binding signal,ELF5,"1.04 fold enrichment (6-mer frequency, TF over GST control)"
same,binding signal,ETV3,"1.07 fold enrichment (6-mer frequency, TF over GST control)"
